The whole screen tested about 310,000 compounds, of which about 2,200 (0.71%) showed an effect of 50% or more. Effects have a minus sign here. The list comes from a sample in which strong results are over-represented; it also holds similar structures and randomly drawn compounds.
target: human ether-à-go-go-related gene (hERG) potassium channel (human, UniProt Q12809); experiment: primary screen, population patch clamp on CHO cells stably expressing hERG; higher = less effect of the substance
Sequence (Q12809 whole entry, looked up): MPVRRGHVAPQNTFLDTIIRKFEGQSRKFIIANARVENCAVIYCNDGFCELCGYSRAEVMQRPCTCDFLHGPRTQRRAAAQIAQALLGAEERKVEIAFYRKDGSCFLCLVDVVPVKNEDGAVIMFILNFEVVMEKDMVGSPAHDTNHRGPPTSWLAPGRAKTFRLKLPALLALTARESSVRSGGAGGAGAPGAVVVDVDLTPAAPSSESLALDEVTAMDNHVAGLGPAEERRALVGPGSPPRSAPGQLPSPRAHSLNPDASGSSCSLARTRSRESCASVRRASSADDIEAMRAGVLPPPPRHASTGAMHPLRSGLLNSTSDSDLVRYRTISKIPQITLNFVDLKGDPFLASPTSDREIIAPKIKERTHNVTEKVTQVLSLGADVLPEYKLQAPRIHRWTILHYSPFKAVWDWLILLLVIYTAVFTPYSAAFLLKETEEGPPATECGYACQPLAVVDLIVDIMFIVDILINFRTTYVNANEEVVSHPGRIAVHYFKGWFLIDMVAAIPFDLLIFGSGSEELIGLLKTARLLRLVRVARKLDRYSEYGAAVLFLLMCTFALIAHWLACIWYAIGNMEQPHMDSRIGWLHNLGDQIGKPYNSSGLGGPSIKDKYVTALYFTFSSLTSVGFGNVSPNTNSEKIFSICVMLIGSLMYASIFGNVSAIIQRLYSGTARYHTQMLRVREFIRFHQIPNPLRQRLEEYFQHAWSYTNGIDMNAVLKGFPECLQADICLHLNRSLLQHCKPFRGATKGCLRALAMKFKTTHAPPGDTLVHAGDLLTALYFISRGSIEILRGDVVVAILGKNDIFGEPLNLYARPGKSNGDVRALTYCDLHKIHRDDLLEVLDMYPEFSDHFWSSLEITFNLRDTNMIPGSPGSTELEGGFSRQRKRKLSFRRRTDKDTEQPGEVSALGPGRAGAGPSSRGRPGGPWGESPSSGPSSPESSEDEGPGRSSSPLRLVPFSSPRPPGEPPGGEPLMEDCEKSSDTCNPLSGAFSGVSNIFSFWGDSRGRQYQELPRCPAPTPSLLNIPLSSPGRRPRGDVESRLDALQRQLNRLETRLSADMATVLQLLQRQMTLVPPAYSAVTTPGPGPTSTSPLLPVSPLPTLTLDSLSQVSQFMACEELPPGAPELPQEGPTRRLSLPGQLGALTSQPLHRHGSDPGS

**Q.** How did the “hERG current change (%, negative = inhibition) at 1uM” value turn out when `N#Cc1c(NC(=O)CSc2nc3ccccc3s2)sc2c1CCCC2` was run?
**A.** 9.38%

**Q.** For `CC1CCC(C(C)C)C(OC(=O)COC(=O)c2cccn2C)C1` (stereo not drawn), which “hERG current change (%, negative = inhibition) at 1uM” value is on record?
**A.** 17.6%

**Q.** With `CCc1ccc(CN2CCN(Cc3ccc(SC)cc3)CC2)cc1.O=C(O)C(=O)O` as the molecule, how does the “hERG current change (%, negative = inhibition) at 1uM” value read?
**A.** -27.1%

**Q.** `COc1ccc[nH]c1=O` was tested. Which “hERG current change (%, negative = inhibition) at 1uM” value did it give?
**A.** 1.28%

**Q.** For `COC(=O)c1cn(NC(=O)C2CCCO2)c(=O)c2ccccc12` (stereo not drawn), which “hERG current change (%, negative = inhibition) at 1uM” value is on record?
**A.** 14.6%

**Q.** Which “hERG current change (%, negative = inhibition) at 1uM” value does the source give for `CCOc1ccccc1CNCCc1ccc2c(c1)OCO2.Cl` here?
**A.** 1.75%

**Q.** With `O=C(O)C(=O)O.c1ccc(-c2ccccc2OCCCN2CCCCCC2)cc1` as the molecule, how does the “hERG current change (%, negative = inhibition) at 1uM” value read?
**A.** -52.7%

**Q.** `CCN=C1SC(CC(=O)Nc2ccc(C(F)(F)F)cc2)C(=O)N1CC` (stereo not drawn) was tested. Which “hERG current change (%, negative = inhibition) at 1uM” value did it give?
**A.** 1.51%

**Q.** How did the “hERG current change (%, negative = inhibition) at 1uM” value turn out when `O=c1ccc(-c2nc3ccccc3n2Cc2ccc(Cl)cc2)c[nH]1` was run?
**A.** -50.5%

**Q.** With `Cc1ccc(S(=O)(=O)N2CCN(CC(=O)NC3CCCc4ccccc43)CC2)cc1C.O=C(O)C(=O)O` (stereo not drawn) as the molecule, how does the “hERG current change (%, negative = inhibition) at 1uM” value read?
**A.** 1.77%

**Q.** With `CC1CCN(CCCCOc2ccccc2F)CC1.O=C(O)C(=O)O` as the molecule, how does the “hERG current change (%, negative = inhibition) at 1uM” value read?
**A.** 7.61%

**Q.** Which “hERG current change (%, negative = inhibition) at 1uM” value does the source give for `CCC(CC)c1nnc(NC(=O)c2ccc(N3CCCCC3)c([N+](=O)[O-])c2)s1` here?
**A.** -9.23%

**Q.** Which “hERG current change (%, negative = inhibition) at 1uM” value does the source give for `NS(=O)(=O)c1cccc2c1c([N+](=O)[O-])cc1nc([O-])c([O-])nc12.[Na+]` here?
**A.** 20.2%

**Q.** With `Cc1ccc(-n2c(SCC(=O)NCc3cccs3)nnc2-c2ccoc2C)cc1` as the molecule, how does the “hERG current change (%, negative = inhibition) at 1uM” value read?
**A.** -16.5%

**Q.** For `N=c1c(C(=O)NC2CCCCC2)cc2c(=O)n3ccccc3nc2n1CC1CCCO1` (stereo not drawn), which “hERG current change (%, negative = inhibition) at 1uM” value is on record?
**A.** -79.2%

**Q.** Which “hERG current change (%, negative = inhibition) at 1uM” value does the source give for `COc1ccc(-c2[nH]ncc2CN2CCCC(C(=O)c3ccc(OC)cc3OC)C2)cc1` (stereo not drawn) here?
**A.** -47.3%

**Q.** How did the “hERG current change (%, negative = inhibition) at 1uM” value turn out when `CCn1nccc1C(=O)Nc1cc(Cl)ccc1Cl` was run?
**A.** 0.897%

**Q.** For `Cc1cc(C)nc(N2CCC(C(=O)NCc3ccco3)CC2)n1`, which “hERG current change (%, negative = inhibition) at 1uM” value is on record?
**A.** 1.22%

**Q.** How did the “hERG current change (%, negative = inhibition) at 1uM” value turn out when `CCOCCCn1c(=NC(C)=O)c(C#N)cc2c(=O)n3ccccc3nc21` was run?
**A.** 11.7%

**Q.** `COc1ccc(CN2CCC(n3nccc3NC(=O)c3cccc(F)c3)CC2)cc1O` was tested. Which “hERG current change (%, negative = inhibition) at 1uM” value did it give?
**A.** -81.5%

**Q.** With `O=C(Cn1cnc2ccccc21)Nc1ccc(F)c(F)c1` as the molecule, how does the “hERG current change (%, negative = inhibition) at 1uM” value read?
**A.** 3.75%

**Q.** With `Cc1nn(Cc2noc(C(=O)NCc3ccc4c(c3)OCO4)n2)c(C)c1Br` as the molecule, how does the “hERG current change (%, negative = inhibition) at 1uM” value read?
**A.** 1.08%

**Q.** `O=C(OCC(=O)C12CC3CC(CC(C3)C1)C2)c1cnccn1` was tested. Which “hERG current change (%, negative = inhibition) at 1uM” value did it give?
**A.** 8.15%

**Q.** `Cc1ccccc1OCCC(=O)OCC(=O)c1c(N)n(CC(C)C)c(=O)n(C)c1=O` was tested. Which “hERG current change (%, negative = inhibition) at 1uM” value did it give?
**A.** -63.8%

**Q.** How did the “hERG current change (%, negative = inhibition) at 1uM” value turn out when `CC(C)(C)NC(=S)N/N=C\c1ccc(-c2ccc([N+](=O)[O-])cc2)o1` was run?
**A.** 13.3%

**Q.** For `Nc1nc(CN2CCN(c3ccccn3)CC2)nc(Nc2ccc(Cl)cc2)n1`, which “hERG current change (%, negative = inhibition) at 1uM” value is on record?
**A.** -56.2%

**Q.** `O=C(O)c1ccc(S(=O)(=O)NC2CCCCCC2)cc1` was tested. Which “hERG current change (%, negative = inhibition) at 1uM” value did it give?
**A.** 13.5%

**Q.** Which “hERG current change (%, negative = inhibition) at 1uM” value does the source give for `Cc1ccc(CN2CCN(CCCc3ccccc3)CC2CCO)cc1` (stereo not drawn) here?
**A.** -68.7%

**Q.** For `Cc1ccc(C(=O)N/C(=C\c2cn(S(=O)(=O)N(C)C)c3ccccc23)C(=O)N2CCCC2)cc1`, which “hERG current change (%, negative = inhibition) at 1uM” value is on record?
**A.** 16%

**Q.** Which “hERG current change (%, negative = inhibition) at 1uM” value does the source give for `N#CCCN(CCN1CCCC1)S(=O)(=O)c1ccc(-c2ccc([N+](=O)[O-])cc2)cc1` here?
**A.** -76.5%

**Q.** Which “hERG current change (%, negative = inhibition) at 1uM” value does the source give for `CNC(=S)NNC(=O)c1ccccc1Br` here?
**A.** 15.2%

**Q.** Which “hERG current change (%, negative = inhibition) at 1uM” value does the source give for `COc1ccc(-c2[nH]ncc2CN2CCC(N3CCSCC3)CC2)cc1F` here?
**A.** 3.77%

**Q.** Which “hERG current change (%, negative = inhibition) at 1uM” value does the source give for `COc1ccc(C2c3ccc(O)cc3Oc3ncn(Cc4ccccc4)c(=N)c32)cc1OC` (stereo not drawn) here?
**A.** -0.742%

**Q.** Which “hERG current change (%, negative = inhibition) at 1uM” value does the source give for `COc1nc(OC)nc(N2CCC(C(=O)NCc3ccco3)CC2)n1` here?
**A.** -0.721%

**Q.** Which “hERG current change (%, negative = inhibition) at 1uM” value does the source give for `Cc1ccc(-n2cc(CN3CCC(CO)(Cc4ccccc4)CC3)cn2)cc1` here?
**A.** -22%

**Q.** With `COc1ccc(NC(=O)CN2C(=O)C(C)SC(C)C2=O)cc1` (stereo not drawn) as the molecule, how does the “hERG current change (%, negative = inhibition) at 1uM” value read?
**A.** 6.14%

**Q.** With `CCOC(=O)c1cc2c(=O)n3cccc(C)c3nc2n(Cc2ccco2)c1=NC(=O)c1ccccc1` as the molecule, how does the “hERG current change (%, negative = inhibition) at 1uM” value read?
**A.** 0.671%

**Q.** `Cc1cccc(Nc2cc(C)nc3ccccc23)c1.Cl` was tested. Which “hERG current change (%, negative = inhibition) at 1uM” value did it give?
**A.** -33.5%

**Q.** For `COC(=O)C(C)NC(=S)N1CC2C[C@@H](C1)Cn1c2cccc1=O` (stereo partly drawn), which “hERG current change (%, negative = inhibition) at 1uM” value is on record?
**A.** 15.6%

**Q.** How did the “hERG current change (%, negative = inhibition) at 1uM” value turn out when `O=C(Nc1ccc2c(c1)OCCO2)C1CCN(C(=O)c2ccc(Cl)cc2)CC1` was run?
**A.** 3.04%

**Q.** `COc1ccc(CCNC(=O)CN2C(=O)NC(Cc3c[nH]c4ccccc34)C2=O)cc1` (stereo not drawn) was tested. Which “hERG current change (%, negative = inhibition) at 1uM” value did it give?
**A.** 9.58%

**Q.** How did the “hERG current change (%, negative = inhibition) at 1uM” value turn out when `CCCCc1cc(=O)oc2cc(C)cc(OCC(=O)NCc3ccncc3)c12` was run?
**A.** -73.8%

From PMC4336329 (PLoS ONE, 2015)
